Results on five compounds are retold here after PubChem BioAssay.

Activity calls are given as the source filed them.

Test [1] in a line: small molecules captured by biotinylated probe aFSTL3 – biochemical, small-molecule microarray, fluorescence 635/667, stem cell growth factor project, primary screen (AID 1064).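 Note: measures binding of the biotinylated anti-FSTL3 antibody to printed compounds.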 Particulars: higher = more signal.
A short description of test [2]: binders from COS7 lysate, DM2A8 probe, primary screen, torsin A project, cell lysate, small-molecule microarray, fluorescence 635/667 (AID 1065). To be noted: higher = more signal, COS7 lysate expressing mutant human TOR1A.
Test [3] can be described thus: small molecules captured by biotinylated probe aFGF2 – biochemical, small-molecule microarray, fluorescence 635/667, stem cell growth factor project, primary screen (AID 1067).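 Note: measures binding of biotinylated aFGF2 protein to printed compounds on slides; z-score merges feature fluorescence and signal-to-noise across triplicate slides.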 To be noted: higher = more signal.
A short description of test [4]: small molecules captured by biotinylated probe aFGF10 – biochemical, small-molecule microarray, fluorescence 635/667, stem cell growth factor project, primary screen (AID 1071).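 Note: score merges 667 nm spot intensity and signal to noise from triplicate slides.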 Particulars: higher = more signal.
Test [5] concerns the target Neurogenic locus notch homolog protein 2 (Homo sapiens) (UniProt Q04721). Kind of test: small molecules binding Notch2 protein – biochemical, small-molecule microarray, 635 nm fluorescence, stem cell growth factors, primary screen (AID 1073). Particulars: higher = more signal.
In test [6] the target is Pro-neuregulin-1, membrane-bound isoform (Homo sapiens) (UniProt Q02297). Kind of test: small molecules binding neuregulin-1 protein – biochemical, small-molecule microarray, fluorescence 635/667, psychiatric disease protein project, primary screen (AID 1075).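 Note: score combines 667 nm spot fluorescence with signal to noise.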 To be noted: NRG1 binding, 635 nm fluorescence, higher = more signal.
Sequence of Pro-neuregulin-1, membrane-bound isoform (Homo sapiens) (Q02297 whole entry, looked up, the tested form may be a part, canonical isoform): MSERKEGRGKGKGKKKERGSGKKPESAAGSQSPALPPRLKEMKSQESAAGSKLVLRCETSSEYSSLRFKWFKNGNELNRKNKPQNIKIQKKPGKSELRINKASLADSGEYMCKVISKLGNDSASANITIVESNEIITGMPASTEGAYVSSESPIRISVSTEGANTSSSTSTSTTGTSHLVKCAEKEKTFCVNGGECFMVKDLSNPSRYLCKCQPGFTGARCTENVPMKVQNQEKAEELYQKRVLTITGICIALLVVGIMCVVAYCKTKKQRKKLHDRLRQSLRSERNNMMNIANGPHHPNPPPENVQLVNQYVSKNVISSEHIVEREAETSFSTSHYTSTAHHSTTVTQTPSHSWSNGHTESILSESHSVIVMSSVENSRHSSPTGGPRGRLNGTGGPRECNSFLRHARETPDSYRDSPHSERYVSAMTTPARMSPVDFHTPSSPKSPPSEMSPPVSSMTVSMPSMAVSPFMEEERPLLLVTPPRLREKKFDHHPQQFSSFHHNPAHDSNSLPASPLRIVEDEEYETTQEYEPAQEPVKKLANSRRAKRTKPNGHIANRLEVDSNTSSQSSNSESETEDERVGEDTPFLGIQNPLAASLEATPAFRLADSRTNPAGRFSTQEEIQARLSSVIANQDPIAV
The test system of test [7] is Neuregulin-1 EGF-like domain. The experiment in a line: small molecules binding NRG1 EGF domain – biochemical, small-molecule microarray, 635 nm fluorescence, primary screen (AID 1081).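 Note: binding of the protein to compounds printed on small-molecule microarray slides.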 Particulars: higher = more signal.
Test [8] is described as follows: FRG1 expression reporter modulators in myotubes – cell-based, C2C12 myotubes, firefly/Renilla luciferase, luminescence, FRG1 inhibition for FSHD, primary screen (AID 1084). To be noted: FRG1 promoter luciferase, higher = more signal, called active from +8 up or from −8 down.
The nature of test [9]: small molecules captured by biotinylated probe aFST – biochemical, small-molecule microarray, fluorescence 635/667, stem cell growth factor project, primary screen (AID 1086).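 Note: score merges 667 nm fluorescence with signal-to-noise of each printed compound spot.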 To be noted: higher = more signal.
Test [10] is described as follows: binders of probe aHhip on microarray, primary screen, stem cell growth factor project, biochemical, small-molecule microarray, fluorescence 635/667 (AID 1087).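 Note: score merges spot fluorescence at 667nm with spot signal to noise ratio.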 To be noted: higher = more signal.
For test [11], the system named is PRMT1 (protein arginine N-methyltransferase 1). The experiment in a line: small molecules binding arginine methyltransferase PRMT1 – biochemical, small-molecule microarray, 635 nm fluorescence, primary screen (AID 1088).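 Note: binding of Prmt1 protein to compounds spotted on small-molecule microarray slides.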 To be noted: higher = more signal.
Test [12] in a line: growth effects on S. cerevisiae YJM789 – YJM789 clinical isolate, OD600, 24 h, basal, primary screen (AID 1089).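 Note: growth of clinical yeast isolate S. cerevisiae YJM 789 seeded 1000 cells per well; test concentration not given here.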 To be noted: higher = more signal, called active from +8 up or from −8 down.
Test [13] in a line: S. pombe growth modifiers, basal conditions – strain 972, OD600, 24 h, no modulator, primary screen (AID 1090).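 Note: basal condition with compound alone and no growth modifier present; test concentration not given here.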 To be noted: S. pombe 972 growth, higher = more signal, called active from +8 up or from −8 down.
The nature of test [14]: budding yeast growth modifiers under rapamycin – strain BY4716, OD600, 96 h, primary screen (AID 1091). Note: test concentration not given here. Particulars: S. cerevisiae BY4716 + rapamycin, higher = more signal, called active from +8 up or from −8 down.
For test [15], the target named is Torsin-1A-interacting protein 2 (Homo sapiens) (UniProt Q8NFQ8). Kind of test: small molecules binding lysate-expressed LULL1 – cell lysate, human LULL1 lysate, 635/667 nm fluorescence, primary screen (AID 1092).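 Note: probe is lysate of COS7 cells overexpressing human LULL1; score merges per-feature 667 nm fluorescence with signal-to-noise.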 To be noted: small-molecule microarray, hLULL1 lysate binding, 635 nm fluorescence; higher = more signal.
Sequence of Torsin-1A-interacting protein 2 (Homo sapiens) (Q8NFQ8 whole entry, looked up): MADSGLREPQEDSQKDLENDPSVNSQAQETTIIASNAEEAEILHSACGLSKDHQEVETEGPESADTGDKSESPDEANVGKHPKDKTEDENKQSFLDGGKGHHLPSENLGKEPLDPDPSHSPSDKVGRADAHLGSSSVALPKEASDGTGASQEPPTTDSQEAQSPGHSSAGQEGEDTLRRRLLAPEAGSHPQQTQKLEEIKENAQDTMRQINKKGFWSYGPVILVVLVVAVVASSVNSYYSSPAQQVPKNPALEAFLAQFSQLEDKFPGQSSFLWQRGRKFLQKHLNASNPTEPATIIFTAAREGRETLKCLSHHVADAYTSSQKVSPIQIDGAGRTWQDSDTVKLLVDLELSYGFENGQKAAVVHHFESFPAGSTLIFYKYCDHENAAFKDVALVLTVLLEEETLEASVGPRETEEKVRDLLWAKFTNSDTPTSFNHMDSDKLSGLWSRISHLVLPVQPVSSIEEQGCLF
A short description of test [16]: optical density change of DRC41 E. coli – strain DRC41, OD650, 24 h, E. coli filamentation project, primary screen (AID 1093).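 Note: MC1000 strain lacking acrAB efflux and sulA so SOS filamentation is blocked; test concentration not given here.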 To be noted: E. coli DRC41 growth, higher = more signal, called active from +8 up or from −8 down.
Test [17] is described as follows: probe aLefty2 binding to arrayed compounds – biochemical, biotinylated probe, 635/667 nm fluorescence, primary screen (AID 1094).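 Note: score merges spot fluorescence near 667 nm with spot signal-to-noise ratio.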 To be noted: small-molecule microarray, higher = more signal.
The subject of test [18] is Noggin (protein binding on small-molecule microarray). Kind of test: small molecules binding Noggin protein – biochemical, 635/667 nm fluorescence, primary screen (AID 1095).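 Note: score merges 667 nm feature fluorescence with signal to noise over triplicate slides.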 To be noted: 635 nm fluorescence, higher = more signal.
Test [19] has as its target Neurogenic locus notch homolog protein 3 (Homo sapiens) (UniProt Q9UM47). Kind of test: small molecules binding NOTCH3 protein – biochemical, 635/667 nm fluorescence, primary screen (AID 1096). Particulars: small-molecule microarray, 635 nm fluorescence, higher = more signal.
The nature of test [20]: probe aEGFR binding to arrayed compounds – biochemical, biotinylated probe, 635/667 nm fluorescence, primary screen (AID 1097).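 Note: probe is a biotinylated anti-EGFR antibody binding compounds printed on slides; score combines fluorescence near 667 nm and signal to noise of each spot.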 Particulars: small-molecule microarray, higher = more signal.

Sequence of Neurogenic locus notch homolog protein 2 (Homo sapiens) (Q04721 whole entry, looked up, canonical isoform): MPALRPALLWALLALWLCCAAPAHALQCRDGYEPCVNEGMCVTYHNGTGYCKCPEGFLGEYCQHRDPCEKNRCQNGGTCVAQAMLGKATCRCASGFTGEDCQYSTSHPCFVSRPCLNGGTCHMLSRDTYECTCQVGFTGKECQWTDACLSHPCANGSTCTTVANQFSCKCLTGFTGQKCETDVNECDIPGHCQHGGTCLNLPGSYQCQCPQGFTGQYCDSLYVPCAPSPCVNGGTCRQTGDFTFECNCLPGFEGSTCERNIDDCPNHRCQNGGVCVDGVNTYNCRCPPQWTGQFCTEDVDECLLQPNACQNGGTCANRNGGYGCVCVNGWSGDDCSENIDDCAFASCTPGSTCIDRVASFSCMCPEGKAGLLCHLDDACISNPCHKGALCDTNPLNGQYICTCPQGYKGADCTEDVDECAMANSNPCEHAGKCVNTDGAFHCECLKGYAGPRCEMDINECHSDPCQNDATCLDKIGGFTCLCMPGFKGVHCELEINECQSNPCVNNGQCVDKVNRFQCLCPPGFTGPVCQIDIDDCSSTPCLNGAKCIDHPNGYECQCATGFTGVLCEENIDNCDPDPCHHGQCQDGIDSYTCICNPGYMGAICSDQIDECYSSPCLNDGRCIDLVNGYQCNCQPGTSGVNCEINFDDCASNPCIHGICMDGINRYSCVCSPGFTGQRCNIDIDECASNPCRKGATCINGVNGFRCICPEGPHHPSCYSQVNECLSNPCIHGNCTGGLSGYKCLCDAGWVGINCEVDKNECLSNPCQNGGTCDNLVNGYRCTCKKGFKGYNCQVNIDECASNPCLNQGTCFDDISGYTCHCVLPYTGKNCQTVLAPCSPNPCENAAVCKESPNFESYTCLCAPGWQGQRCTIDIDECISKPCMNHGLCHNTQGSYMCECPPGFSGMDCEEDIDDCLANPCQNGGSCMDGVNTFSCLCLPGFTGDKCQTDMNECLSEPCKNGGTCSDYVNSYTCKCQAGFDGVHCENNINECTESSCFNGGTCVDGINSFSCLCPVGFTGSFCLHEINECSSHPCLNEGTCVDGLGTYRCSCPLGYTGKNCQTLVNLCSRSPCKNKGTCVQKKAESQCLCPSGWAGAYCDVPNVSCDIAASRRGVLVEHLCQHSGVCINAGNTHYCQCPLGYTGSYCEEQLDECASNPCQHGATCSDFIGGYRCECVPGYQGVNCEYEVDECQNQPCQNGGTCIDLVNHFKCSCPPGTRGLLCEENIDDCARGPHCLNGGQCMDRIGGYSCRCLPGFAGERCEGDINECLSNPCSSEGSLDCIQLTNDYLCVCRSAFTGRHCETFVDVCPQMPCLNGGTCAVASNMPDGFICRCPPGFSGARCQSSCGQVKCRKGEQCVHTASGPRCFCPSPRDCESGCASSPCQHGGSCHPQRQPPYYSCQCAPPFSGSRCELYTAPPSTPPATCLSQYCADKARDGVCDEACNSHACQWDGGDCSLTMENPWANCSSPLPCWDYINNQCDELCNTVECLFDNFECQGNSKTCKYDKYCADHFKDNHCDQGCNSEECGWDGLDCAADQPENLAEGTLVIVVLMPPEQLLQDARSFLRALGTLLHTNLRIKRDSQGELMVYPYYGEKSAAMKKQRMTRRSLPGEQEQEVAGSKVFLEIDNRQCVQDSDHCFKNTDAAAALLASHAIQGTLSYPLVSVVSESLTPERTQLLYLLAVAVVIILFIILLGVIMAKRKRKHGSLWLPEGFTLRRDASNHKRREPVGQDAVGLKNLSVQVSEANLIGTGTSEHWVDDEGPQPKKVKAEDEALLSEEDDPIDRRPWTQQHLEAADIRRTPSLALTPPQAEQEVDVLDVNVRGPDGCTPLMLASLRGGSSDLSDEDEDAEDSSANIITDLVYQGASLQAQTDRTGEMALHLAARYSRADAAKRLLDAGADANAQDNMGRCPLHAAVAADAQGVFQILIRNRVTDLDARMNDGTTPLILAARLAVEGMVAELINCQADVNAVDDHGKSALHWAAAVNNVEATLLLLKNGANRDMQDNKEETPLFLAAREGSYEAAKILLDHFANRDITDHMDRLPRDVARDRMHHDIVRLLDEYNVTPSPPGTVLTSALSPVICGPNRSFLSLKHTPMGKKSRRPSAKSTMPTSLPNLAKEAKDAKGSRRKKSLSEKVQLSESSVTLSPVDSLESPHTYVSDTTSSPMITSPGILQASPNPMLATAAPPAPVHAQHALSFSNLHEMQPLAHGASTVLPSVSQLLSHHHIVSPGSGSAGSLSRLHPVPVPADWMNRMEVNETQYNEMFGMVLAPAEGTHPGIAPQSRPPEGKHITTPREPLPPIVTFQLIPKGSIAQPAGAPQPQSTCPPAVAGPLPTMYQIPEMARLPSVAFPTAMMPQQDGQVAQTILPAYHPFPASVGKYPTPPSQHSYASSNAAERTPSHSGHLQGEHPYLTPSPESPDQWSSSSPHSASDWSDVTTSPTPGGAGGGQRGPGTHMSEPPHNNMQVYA

For the compound `CCC(CC)C(O)C1C=CC2C(=O)N(c3ccccc3)C(=O)C2N1Nc1ccc([N+](=O)[O-])cc1` (stereo not given), the composite z-score in test [1] is 0.453; in test [2], -0.0903; in test [3], 0.22; in test [4], 0.848; in test [5], 1.56; in test [6], 1.07. Besides, the composite z-score came out at 1.26 in test [7]; 0.944 in test [9]; 0.327 in test [10]; 1.53 in test [11]; 3 in [15]; 0.323 in test [17]. The values for the composite z-score in [18], in [19] and in [20] were 0.0809, 1.07 and 0.277, respectively. Moreover, the z-score is -1.91 (inactive) in test [8]; -0.255 (inactive) in test [12]; 1.27 (inactive) in [13]; 1.28 (inactive) in test [14]; -0.27 (inactive) in test [16].

Regarding `C=C(/C(=C/C[C@@H](OC(C)=O)c1ccc(CO)o1)c1cc(C(=O)OC)ccc1OC)C(C)C`, the composite z-score in test [1] is -0.245; in test [2], -0.02; in test [3] it was -0.076; in [4], 0.938; in test [5] it was 1.18; in test [6] it was 1.18. The composite z-score in [7] was 1.21; in [9] it was -0.0417; in [10] it was -0.0618; in test [11], 0.864; in [15] it was 1.86; in test [17] it was -0.0142. Further, the results for the composite z-score in [18], in [19] and in test [20] were 0.328, 0.213 and 0.358, respectively. Besides, the z-score was -0.0698 (inactive) in [8]; 1.06 (inactive) in test [12]; -0.245 (inactive) in test [13]; -0.0251 (inactive) in test [14]; -0.0453 (inactive) in test [16].

Consider `CC(=O)n1cc(C(O)C2C=CC3C(=O)N(c4ccccc4)C(=O)C3N2Nc2ccc(C(C)C)cc2)c2ccccc21` (stereo not given), for which the composite z-score is 0.657 in test [1]; 0.249 in [2]; 0.125 in test [3]; 0.899 in [4]; 1.55 in test [5]; 1.95 in [6]. The composite z-score is 1.15 in test [7]; 1.07 in [9]; -0.0645 in test [10]; 1.22 in test [11]; 3.27 in [15]; 0.353 in test [17]. For the same compound, the composite z-score in test [18] is -0.706; in [19], 1.04; in [20], 0.0786. Also, the z-score was -0.833 (inactive) in test [8]; -0.314 (inactive) in [12]; 0.713 (inactive) in test [13]; 0.0496 (inactive) in [14]; -0.811 (inactive) in test [16].

Consider `C=CCC(OC(C)=O)[C@@H]1[C@@H](N(Cc2ccc(-c3ccccc3)cc2)C(=O)Cc2ccc(F)cc2)c2cc(OCCCO)ccc2N1C(=O)Cc1ccc2ccccc2c1` (stereo not given in full), for which the composite z-score in [1] was -0.0873; in [2], -0.286; in test [3] it was -0.0271; in test [4], -0.214; in test [5], -0.821; in test [6], -0.0447. The composite z-score in test [7] was -0.84; in test [9], 0.252; in test [10], -0.0047; in test [11], -0.848; in [15], 2.46; in test [17] it was 0.385. Moreover, the composite z-score is 0.115 in test [18], 0.151 in test [19] and -0.0828 in test [20]. Besides, the z-score in [8] was 0.0197 (inactive); in test [12], -0.106 (inactive); in test [13], 0.412 (inactive); in test [14], 0.0926 (inactive); in [16], 0.708 (inactive).

For `CN(C)CCCNC(=O)[C@@H]1c2ccccc2C(=O)N(C2CCCCC2)[C@H]1c1ccc(CO)cc1`, the composite z-score in test [1] was -0.537; in test [2], 0.249; in test [3] it was 0.0036; in [4], 0.577; in test [5], 1.57; in test [6], 1.59. The composite z-score in [7] was 1.41; in test [9] it was 0.434; in test [10], -0.131; in [11] it was 1.55; in test [15], 3.08; in [17], -0.118. In addition, the composite z-score in test [18] stood at 0.98; in [19], 1.03; in test [20], 0.251. In addition, the z-score is -0.988 (inactive) in test [8]; 0.154 (inactive) in test [12]; -1.13 (inactive) in test [13]; -1.02 (inactive) in test [14]; 0.37 (inactive) in test [16].
